# According to PubChem BioAssay AID1240 (Sanford-Burnham Center for Chemical Genomics, 2008):
# In all, about 50,000 compounds went through this assay and about 800 (1.6%) showed an effect of 50% or more. Shown is part of a subset that was picked to be rich in strong results.
# Target: Bcl-2-like protein 10 (Homo sapiens) (UniProt Q9HD36)
# Assay: Phenotype converters, Bcl-B/TR3 peptide binding displacement, primary biochemical FP (AID 1240);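 note: 0% = Bcl-B with tracer peptide and DMSO and 100% = tracer peptide lacking Bcl-B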
# Conditions: GST-Bcl-B / FITC-TR3 peptide fluorescence polarization; stronger effect = higher value; compound at 3.75 mg/L
# Chain of Bcl-2-like protein 10 (Homo sapiens) (Q9HD36 whole entry, looked up): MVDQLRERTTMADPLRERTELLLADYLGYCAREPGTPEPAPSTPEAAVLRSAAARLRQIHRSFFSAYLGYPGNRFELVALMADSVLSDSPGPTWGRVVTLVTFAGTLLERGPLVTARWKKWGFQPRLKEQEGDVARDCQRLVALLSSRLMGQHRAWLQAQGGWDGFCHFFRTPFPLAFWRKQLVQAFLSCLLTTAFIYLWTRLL
row,SMILES,displacement [%]
1,COc1ccc(-n2c(O)c(C=Nc3ccc(Cl)cc3)c(=O)[nH]c2=O)cc1,14.3
2,CCCCCCC(=O)Nc1nnc(CC(C)C)s1,-12.9
3,Cc1ccc(C(=O)Nc2ccccc2C(=O)NC(Cc2c[nH]c3ccccc23)C(=O)O)cc1 (stereo unspecified),7.1
4,CCC1=NN2C(=N)/C(=C/c3ccc(F)cc3)C(=O)N=C2S1,7.5
5,CC1=C(C(=O)Nc2cc(Cl)ccc2C)C(c2ccccc2Br)NC(=S)N1 (stereo unspecified),-8.3
6,Oc1cc(OCc2ccccc2Cl)ccc1-c1[nH]ncc1-c1ccccc1,77.4
7,O=C(/C=C/c1ccc(-c2cccc([N+](=O)[O-])c2)o1)Nc1ccc(Cl)cc1,4.5
8,COC(=O)CN1C(=O)/C(=C/c2ccc(OCc3ccc(Cl)cc3)c(OC)c2)SC1=S,87.2
9,COC(=O)c1sccc1NC(=O)c1cc(-c2cccs2)nc2ccccc12,60.4
10,Cc1ccnc(N2C(=O)c3ccc(C(=O)O)cc3C2=O)c1,1.9
11,O=C(CCN1C(=O)/C(=C/c2ccc(F)cc2)SC1=S)Nc1cc([N+](=O)[O-])ccc1O,25.6
12,CCCCOc1ccc(C=O)cc1OCC,-7.3
13,O=C1OC(c2ccccc2F)=N/C1=C\c1ccccc1[N+](=O)[O-],4.1
14,Cc1cccc(C(=O)Nc2ccc3oc(-c4ccc(N(C)C)cc4)nc3c2)c1,35.7
15,Cc1ccccc1OCC(=O)Nc1ccc(I)cc1Cl,9.5
16,C=CCN1C(=O)/C(=C\c2ccc(-c3ccccc3Cl)o2)SC1=S,149
17,COC(=O)c1sc2nc(-c3ccccc3)nc(N3CCOCC3)c2c1C,47.3
18,COC(=O)CCN1C(=O)/C(=C\c2ccc(C)cc2)SC1=S,0.6
19,Cc1ccnc(NC(=O)COc2ccc(Cl)c(C)c2)c1,1.5
20,COc1cc(/C=c2\sc3nc4ccccc4n3c2=O)cc(Br)c1OCc1ccccc1F,13.9
21,COc1cc(/C=C/c2cc(C(F)(F)F)[nH]c(=O)n2)cc(OC)c1OC,2.7
22,COc1ccc(Br)cc1C(=O)Nc1cc2nn(-c3ccc(C)cc3)nc2cc1C,-6.9
23,COCCNC(=O)Cc1ccc(Br)cc1,13.1
24,CN(C)c1ccc(NC(=O)c2ccc(Br)cc2)cc1,48.8
25,CC1S/C(=N/N=C/c2ccccc2Cl)NC1=O (stereo unspecified),1.2
26,COc1cc(/C=C2/SC(NC(C)=O)=NC2=O)cc(OC)c1OC,31.2

row,SMILES,displacement [%]
1,COc1cccc(/C=C2\N=C(c3ccccc3OC)OC2=O)c1,-6
2,O=C(NC12CC3CC(CC(C3)C1)C2)c1ccc(Cl)c(Cl)c1,6.9
3,COC(=O)c1c(C)oc2ccc(OCc3c(F)cccc3Cl)cc12,91
4,CCOC(=O)c1ccc(N2C(=O)NC(=O)/C(=C/c3ccc(OC)c(OC)c3)C2=O)cc1,-4.2
5,Cc1ccc(/C=C(/C#N)c2nc3ccc(C)cc3[nH]2)cc1,4.5
6,COc1ccc(C2=NC(=Cc3cccc4ccccc34)C(=O)O2)cc1,108
7,COc1ccc(-n2c(O)c(/C=C3\C=CC=N3)c(=O)[nH]c2=O)cc1,85.4
8,C/C(=N\NC(=O)COc1ccc(Cl)cc1Cl)c1cccnc1,1.9
9,O=C(Nc1ccc2nn(-c3ccc(Cl)cc3)nc2c1)c1ccccc1,-1.9
10,Oc1ccc(Br)cc1C=NCc1ccco1,3.3
11,COc1ccc(C(=O)N2CCN(C3C4CC5CC(C4)CC3C5)CC2)cc1OC (stereo unspecified),-6.5
12,CCOC(=O)C(C)Oc1cc2oc(=O)cc(-c3ccccc3)c2cc1CC (stereo unspecified),11
13,O=C(CSc1ccccn1)Nc1ccc(F)cc1,-11.4
14,O=C1N/C(=N\N=C\c2ccccc2O)SC1Cc1ccc(Cl)cc1 (stereo unspecified),8.7
15,O=C(O)CSCCCN1C(=O)c2cccc3cccc(c23)C1=O,8
16,CCOc1cccc(=O)c2c(C)oc(C)c12,16.8
17,CC(=O)Nc1nonc1-c1nc2ccccc2n1Cc1ccccc1,49.8
18,O=C(COC(=O)C1CC(=O)N(c2ccc(Cl)cc2)C1)c1ccccc1 (stereo unspecified),9.1
19,O=C(c1ccc(F)cc1)N1CCN(c2cccc(Cl)c2)CC1,2.4
20,CSc1ccc(/C=C(\NC(=O)c2ccc(C)cc2)C(=O)Nc2cccc(C)c2)cc1,-2.7
21,CCN(CC)CCCCOc1ccc(Cl)cc1C,-7.4
22,CCOC(=O)C1=C(C)N=c2s/c(=C\c3cccc([N+](=O)[O-])c3)c(=O)n2C1c1cccc(OC)c1 (stereo unspecified),4.1
23,O=[N+]([O-])c1cccc(S(=O)(=O)N2CCc3ccccc3C2)c1,0
24,Cc1cccc(-c2noc(-c3ccc(Br)cc3)n2)c1,-1.7
25,O=C(NC(=S)Nc1ccc(N2CCCCC2)c(Cl)c1)c1ccco1,-7.1
26,CCN1C(=O)/C(=C\c2ccc(OCc3cccc4ccccc34)cc2)SC1=S,106

row,SMILES,displacement [%]
1,CC(C)(C)C1(O)CC(c2ccccc2)=NO1 (stereo unspecified),18.6
2,COc1ccccc1/C=C1\SC(=S)N(C2CCS(=O)(=O)C2)C1=O (stereo unspecified),137
3,Cc1ccc(-c2nnc3s/c(=C\c4ccccc4Cl)c(=O)n23)cc1,30.3
4,O=C(O)c1cc(S(=O)(=O)N2CCCCC2)ccc1O,-1.5
5,Cc1ccc(-c2nc3ncccc3o2)cc1NC(=O)/C=C/c1ccco1,116
6,CCOc1cc(/C=C2/SC(=S)N(C)C2=O)ccc1OC(=O)c1ccc(F)cc1,13.6
7,O=C(Cc1cccs1)NCC1CCCO1 (stereo unspecified),14.5
8,CCOC(=O)c1c(NC(C)=O)sc(I)c1-c1ccccc1,0.8
9,O=C(Nc1ccc2nn(-c3ccc(Cl)cc3)nc2c1)c1ccccn1,91
10,O=CN1CCN(c2nc(-c3ccccc3)c3cc(Cl)ccc3n2)CC1,113
11,CCOC(=O)C1=C(C)N=c2s/c(=C\c3ccc(Cl)cc3)c(=O)n2C1c1ccc2c(c1)OCO2 (stereo unspecified),121
12,C/C(=N/NC(=O)COc1cccc(Cl)c1)c1ccccc1O,9.1
13,Cc1nc2cc(-c3ccc(F)cc3)[nH]n2c(=O)c1C,-7.3
14,Cc1ccc(S(=O)(=O)N2CCN(C(=O)COc3ccc(Cl)cc3)CC2)cc1,-15.1
15,CC(=O)/C=C/c1ccc(-c2cccc([N+](=O)[O-])c2)o1,-5.2
16,O=c1oc2cc(OCc3ccc(F)cc3)ccc2cc1-c1nc2ccccc2s1,52.5
17,Cc1ccc(-c2ccccc2)n1-c1ccc(O)c(C(=O)O)c1,20.4
18,CN1C(=O)C(=Cc2ccc(N3CCOCC3)cc2)C(=O)N(C)C1=O,8.9
19,CC1(C)Oc2ccc3ccc(=O)oc3c2/C(=C/N2CCOCC2)C1=O,-5.9
20,COc1ccc(NC(=O)Nc2ccccc2C(F)(F)F)cc1,8.4
21,O=C(O)c1ccccc1C(=O)c1ccc(Cl)c(N2C(=O)CCC2=O)c1,-1.3
22,COc1ccc(CCNC(=O)C2CN(S(=O)(=O)c3ccccc3)CCN2S(=O)(=O)c2ccccc2)cc1OC (stereo unspecified),-2.8
23,CC(=NCc1ccccc1)c1c(C)[nH]n(-c2nc3ccccc3s2)c1=O,12.2
24,COc1ccc(Br)cc1/C=C\C(=O)Nc1ccc([N+](=O)[O-])cc1OC,4.8
25,O=c1oc2ccc(Br)cc2cc1-c1nc(-c2ccc([N+](=O)[O-])cc2)cs1,-7.2
26,COc1ccc(/C=N/NC(=O)COc2ccccc2Br)cc1,2.6

row,SMILES,displacement [%]
1,Cc1ccc(/C(O)=C/c2nc3ccc([N+](=O)[O-])cc3oc2=O)o1,-6.6
2,COc1cc(C=C2C(=O)c3ccccc3C2=O)ccc1OCc1ccc(I)cc1,-11.5
3,CC1=C(C(=O)OCCc2ccccc2)C(c2ccccc2OCc2ccccc2)C2=C(CCCC2=O)N1 (stereo unspecified),-6
4,O=C(C1=C(O)C(=O)N(c2nncs2)C1c1ccc(Cl)cc1)c1cccs1 (stereo unspecified),125
5,Cc1ccc(/C=N/N=C/c2ccc(C)cc2)cc1,2.2
6,O=C1ON=C(c2ccc(Cl)cc2)/C1=C/c1ccc(O)cc1,4.4
7,Cc1cc([N+](=O)[O-])ccc1-c1ccc(C(=O)Nc2ccc3oc(-c4ccccc4)nc3c2)o1,116
8,CCN(CC)CCCCOc1ccc(Cl)c(C)c1,-10.7
9,COC(=O)c1c(C)oc2ccc(OC(=O)c3ccc(OC)c(OC)c3)cc12,10.8
10,O=c1cc(=O)n(-c2ccccc2)c2ccccc12,-0.3
11,CCCOc1ccc(N2C(=O)C3C4C=CC(C4=C(C)C)C3C2=O)cc1 (stereo unspecified),9.9
12,COc1ccc(Cl)cc1C(=O)Nc1nc(-c2ccc(Cl)cc2Cl)cs1,9.7
13,O=C(/C=C/c1ccccc1OC(=O)c1cccnc1)c1ccccc1,-10.4
14,CN1C(=O)NC(=O)/C(=C/c2ccc(-c3ccc(Cl)cc3Cl)o2)C1=O,72.6
15,O=C(O)c1ccc(CN2CCOCC2)cc1,13.7
16,COc1ccccc1C1=N/C(=C\c2ccc([N+](=O)[O-])cc2)C(=O)O1,27.4
17,O=C1c2cccc3cccc(c23)C(=O)N1/N=C/c1ccco1,25.1
18,C=CCOc1ccc(/C=C/C(=O)c2ccc(Cl)cc2)cc1,-2.1
19,CN(C)/C=C1/C=C(c2ccccc2)OC1=O,-11.5
20,COc1ccc(C2C(C(=O)OC(C)C)=C(C)N=c3s/c(=C\c4cc(OC)ccc4OC)c(=O)n32)cc1 (stereo unspecified),6.4
21,CCCCOC(=O)c1sc2nc(N)c(C#N)c(-c3ccc(OC)c(OC)c3)c2c1N,167
22,COc1ccc(-c2csc(/C(C#N)=C\c3sccc3C)n2)cc1,1.8
23,CC1(C)CC(=O)C2=C(C1)c1c(ccc3ccccc13)NC2c1cccs1 (stereo unspecified),7.2
